Values joined by “and” are separate entries in the source; they are usually repeats but may differ in a detail not shown here. Equal values may be shown once.

What is called Inhibition is how much of the control response was suppressed.

The test system of this experiment is Plasmodium falciparum. As to the kind of experiment: GSK_TCMDC: Inhibition of Plasmodium falciparum 3D7 in whole red blood cells, using parasite LDH activity as an index of growth. Test compounds present at 2uM. The class given is functional.
As for `O=C(NC1CCCCC1)c1ccc(O)c(-c2cccc(C(F)(F)F)c2)c1`, the Inhibition was 97%.

Turning to `CC(=O)Nc1ncc(C(=O)Nc2ccc(-c3cccc(-c4nc5cc(C(F)(F)F)ccc5[nH]4)c3)cc2)s1`, the Inhibition was found to be 100%.

`CC(=O)Nc1nc(C(=O)Nc2ccc(-c3cccc(-c4nc5cc(C(F)(F)F)ccc5[nH]4)c3)cc2)cs1` showed an Inhibition of 100%.

`COc1ccc2nccc([C@H](O)CN3CCC(NCc4nc5cccc(F)c5[nH]4)CC3)c2c1.O=C(O)C(=O)O` gave an Inhibition of 98%.

In the case of `O=C(O)C1CC(=O)N(c2ccc(Cl)cc2)C1` (stereo unspecified), the Inhibition was determined as 97%.

In turn, `COc1cccc(CN2CCCC(CCC(=O)Nc3ccc(C(F)(F)F)cc3)C2)c1O` (stereo unspecified) yielded an Inhibition of 98%.

The molecule `COc1ccc2nccc([C@@H](O)CN3CCC(NC(=O)C(c4cc5ccccc5o4)N4CCN(c5ccccc5)CC4)CC3)c2c1` (stereo partly specified) registered an Inhibition of 99%.

`CCC(C)NC(=O)Nc1ccc(-c2cccc(-c3nc4ccccc4[nH]3)c2)cc1` (stereo unspecified) showed an Inhibition of 94%.

Regarding `CC(C)Cn1c(Sc2ccc(C#N)c([N+](=O)[O-])c2)nnc1-c1cccc(Cl)c1`, the Inhibition is on record as 98%.

`COc1cccc(-c2nc3c(N4CCN(c5ccncc5)CC4)cccc3n2CC2CCCCCN2)n1.O=C(O)C(F)(F)F` (stereo unspecified) returned an Inhibition of 91%.

In the case of `CC(C)CCNc1nc(NCCc2ccccc2)c2cc(O)ccc2n1`, the Inhibition worked out at 100%.

Molecule `Cl.Nc1ccc(-c2nc3c(ccc4ccccc43)[nH]2)cc1` displayed an Inhibition of 84%.

Molecule `COc1ccc(C=CC(=O)NC(=O)c2ccccc2OC(=O)c2ccccc2)cc1OC` showed an Inhibition of 87%.

`N=C(Nc1nc(-c2ccccn2)cc2ccccc12)c1cccc(Cl)c1` showed an Inhibition of 100%.

Turning to `CCC(CC(NCCCCNC(=O)c1ccc(NC(=O)c2ccc(Cl)cc2)cc1)c1ccccc1)c1ccccc1OC` (stereo unspecified), the Inhibition is 100% and 89%.

Molecule `COc1ccc2nccc([C@@H](O)CN3CCC(NCCNc4ccccn4)CC3)c2c1.O=C(O)C(=O)O` returned an Inhibition of 100%.

Regarding `O=C(Nc1ccc(Cl)cc1)c1ccc(CN2CCCN(Cc3ccc(F)cc3)CC2)cc1.O=C(O)C(F)(F)F`, the Inhibition worked out at 91%.

In the case of `O=C(O)C(F)(F)F.Oc1ccc(CC2CCCN(c3nc(NCCCOc4ccccc4-c4ccccc4)nc(N4CCNCC4)n3)C2)cc1` (stereo unspecified), the Inhibition was 95%.

Regarding `O=C(O)C(F)(F)F.c1cc(-c2ccc(CNCc3ccsc3)cc2)cc(-c2nc3ccccc3[nH]2)c1`, the Inhibition stood at 100%.

As for `COc1c(C2=CCN(CCCCNC(=O)c3ccc(-c4ccc(C#N)cc4)cc3)CC2)c(C)cc2c1C(C)(C)CCC2(C)C`, the Inhibition amounted to 92%.

In the case of `CCN(CC)CCN(Cc1ccc(-c2ccc(C(F)(F)F)cc2)cc1)C(=O)Cn1c(CCc2cccc(F)c2F)nc(=O)c2ccc(C)cc21.O=C(O)C(O)C(O)C(=O)O`, the Inhibition is 99%.

For `CN(C)CCNCc1ccc(-c2ccc(-c3nc4cc(F)ccc4[nH]3)cc2)cc1.O=C(O)C(F)(F)F`, the Inhibition was 100%.

Take `Cl.O=C1Nc2ccc3ncccc3c2/C1=C/Nc1ccc(N2CCN(CCO)CC2)cc1`: the Inhibition is on record as 86%.

Consider `CCNc1cc(C)nc(Nc2ccc(NS(=O)(=O)c3cc(OC)ccc3OC)cc2)n1`, for which the Inhibition was determined as 100%.

Molecule `Cn1cccc1C(=O)NCC(CCNc1cc(=O)c2ccccc2[nH]1)NCc1cc(Br)cc(Br)c1` (stereo unspecified) gave an Inhibition of 92%.

Take `CC(C)C[C@H](NC(=O)c1cc(-c2ccc(C(C)(C)C)cc2)no1)C(=O)O.CC(C)C[C@H](NC(=O)c1conc1-c1ccc(C(C)(C)C)cc1)C(=O)O`: the Inhibition was 95%.

`CCCCCCCc1ccc(-c2c(C)[nH]c(C)c(Cl)c2=O)cn1`: the Inhibition is recorded as 99%.

`COc1ccc(CC(Cc2ccc(OC)cc2)NCC(O)c2cccc(Cl)c2)cc1` (stereo unspecified) had an Inhibition of 100%.

For `O=C(/C=C/c1ccc(Cl)c(Cl)c1)N1CCN(C(=O)Nc2ccc(F)c(Cl)c2)CC1`, the Inhibition was 97%.

In turn, `Cc1cc(NC2CCN(Cc3ccccc3)CC2)nc(NCCCCc2ccccc2)n1` showed an Inhibition of 100%.

In the case of `COc1ccc(Nc2nccc(N3CCC(NC(=O)c4cc5ccccc5s4)C3)n2)cc1` (stereo unspecified), the Inhibition worked out at 99%.

As to `O=C(NCc1ccccc1)c1ccc(C(=O)NCC2CNCCO2)cc1.O=C(O)C(F)(F)F` (stereo unspecified), the Inhibition is on record as 92%.

`CN1CCCC(CN2CCN(Cc3ccc(-c4cccc(-c5nc6ccccc6[nH]5)c4)cc3)CC2)C1.O=C(O)C(F)(F)F` (stereo unspecified) returned an Inhibition of 100%.

Take `CCCc1cc(Cc2cnc(N)nc2N)cc(CCC)c1OC.Cl`: the Inhibition is reported as 92%.

`Cc1ccc(O)c(C(=O)c2cc(C(=O)Nc3ccccc3C)c(=O)n(-c3ccccc3C)c2)c1` yielded an Inhibition of 98%.

Molecule `CC1(C)CCCC(=Cc2ccc(Br)cc2)C1(O)Cn1ccnc1` (stereo unspecified) had an Inhibition of 99%.
